c-Myc SMM – binders of human c-Myc; calls only; small molecule microarray, His-c-Myc binding, anti-His fluorescence; 17,000 tested, 1.5% active;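 active means spot fluorescence over background with P-value below 7% in all four replicate spots, showing protein binding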
STAT3 binder – STAT3 (human) binding | 17,000 tested, 0.2% active | AID 624138 | calls only | P40763 | Small molecule microarray, His-STAT3 binding, anti-His fluorescence;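 active means compounds whose four printed spots each show fluorescence over background unusually high for their array block, chance value under 7%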
Target sequence (P40763 whole entry, looked up): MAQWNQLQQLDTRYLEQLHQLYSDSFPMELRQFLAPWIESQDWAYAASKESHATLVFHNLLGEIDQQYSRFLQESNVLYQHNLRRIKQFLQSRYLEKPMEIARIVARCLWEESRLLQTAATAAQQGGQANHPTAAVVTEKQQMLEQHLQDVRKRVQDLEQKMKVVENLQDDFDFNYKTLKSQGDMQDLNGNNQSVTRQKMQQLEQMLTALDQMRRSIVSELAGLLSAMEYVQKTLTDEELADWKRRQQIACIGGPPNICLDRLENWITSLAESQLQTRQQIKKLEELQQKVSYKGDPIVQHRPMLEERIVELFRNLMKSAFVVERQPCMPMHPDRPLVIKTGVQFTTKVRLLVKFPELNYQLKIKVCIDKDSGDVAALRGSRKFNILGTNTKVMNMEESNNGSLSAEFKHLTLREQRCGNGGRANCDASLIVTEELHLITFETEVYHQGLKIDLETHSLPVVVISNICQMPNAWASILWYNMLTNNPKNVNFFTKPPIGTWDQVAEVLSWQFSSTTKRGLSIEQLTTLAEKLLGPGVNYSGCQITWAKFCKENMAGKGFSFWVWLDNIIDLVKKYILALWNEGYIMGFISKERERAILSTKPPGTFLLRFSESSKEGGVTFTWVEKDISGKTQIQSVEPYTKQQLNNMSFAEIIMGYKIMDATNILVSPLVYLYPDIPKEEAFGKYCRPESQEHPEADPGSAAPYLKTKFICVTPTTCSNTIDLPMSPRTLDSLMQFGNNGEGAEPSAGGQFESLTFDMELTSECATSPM
p53 PUMA act – restores mutant p53 pathway signaling in SW480 cells. AID 624151. SW480 PUMA-promoter luciferase, p53 mutant reactivation. 28,000 tested, 1.5% active. activation, % at 9.98 µM; in the data active means activation above about 52%; inconclusive means no clear call, values can overlap the other calls
NFkB binder – binders of human NF-kappa-B p105; P19838; Small molecule microarray, anti-His fluorescence binding; calls only; 17,000 tested, 1.3% active; AID 624139;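 active means spot fluorescence over background significantly raised, with a chance value under 7% in all four replicate spots of the compound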;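 further: probe protein is his-tagged human p50 processed subunit at 1 µg/ml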
p53 mut binder – mutant p53 (human) binding | small molecule microarray binding, anti-GST fluorescence | calls only | 17,000 tested, 0.4% active | AID 624136;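 active means compounds whose four printed spots each glow above background more than chance allows, each with a p-value under 7%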
Numbers stand for hits; 0 = inactive; ? = inconclusive; - = not tested or not shown; + = active, no number. Sampled rows, rich in hits. Any-hit rate of the full collection: about 2.6%.

SMILES	c-Myc SMM	STAT3 binder	p53 PUMA act	NFkB binder	p53 mut binder
O=C(COc1ccccc1[N+](=O)[O-])Nc1ccc2oc(-c3ccc(F)cc3Cl)nc2c1	-	-	51.3	-	-
Cc1cccnc1NC(=S)NC(=O)c1cncc(Br)c1	+	0	108	0	0
CC(C)NC(=O)N(C)C[C@H]1OCCCC[C@@H](C)Oc2ccc(NC(=O)Nc3ccc(C(F)(F)F)cc3)cc2C(=O)N([C@@H](C)CO)C[C@H]1C	+	0	0	+	0
Cc1noc(C)c1NC(=O)Nc1ccc2c(c1)C(=O)N([C@@H](C)CO)C[C@@H](C)[C@H](CN(C)C(=O)C1CCCCC1)OCCCC[C@H](C)O2	+	0	0	+	0
Cc1cccnc1NC(=S)Nc1ccc(S(N)(=O)=O)cc1	0	0	66	0	0
Cc1csc(SCC(=O)Nc2ccc3c(c2)OCCO3)n1	-	-	61	-	-
C[C@H]1CN([C@@H](C)CO)C(=O)Cc2cc(NS(C)(=O)=O)ccc2O[C@@H]1CN(C)S(=O)(=O)c1cn(C)cn1	0	0	0	0	0
C[C@@H]1O[C@@H](O[C@@H]2[C@@H](O)[C@H](O[C@@H]3[C@@H](O)[C@H](C)O[C@@H](O[C@H]4[C@H](O[C@H]5CC[C@@]6(C)C(CC[C@]7(C)C6CC=C6[C@@H]8CC(C)(C)CC[C@]8(C(=O)O)CC[C@]67C)[C@]5(C)CO)OC[C@H](O)[C@@H]4O)[C@@H]3O)O[C@H](CO)[C@H]2O[C@@H]2O[C@H](CO)[C@@H](O[C@@H]3OC[C@@H](O)[C@H](O)[C@H]3O)[C@H](O)[C@H]2O)[C@H](O)[C@H](O)[C@H]1O (some centres undefined)	0	0	0	+	0
O=C(NCc1ccccn1)C(=O)Nc1ccccc1F	-	-	61	-	-
CNC[C@H]1OCCCC[C@H](C)Oc2ccc(N(C)C)cc2C(=O)N([C@H](C)CO)C[C@H]1C	0	0	0	0	0
C[C@H]1CCCCO[C@@H](CN(C)C(=O)Nc2ccccc2)[C@@H](C)CN([C@@H](C)CO)C(=O)c2cc(NC(=O)c3ccncc3)ccc2O1	0	0	0	0	0
Cc1[nH]c2ccccc2c1C(=O)CSc1nc2ccccc2[nH]1	-	-	62	-	-
Cc1nn(C(=O)Cn2cc([N+](=O)[O-])cn2)c(C)c1Br	+	0	0	0	0
Cc1cc2nc3c(=O)[nH]c(=O)nc-3n(C)c2cc1C=O	+	0	0	0	0
N#CCCSCc1ccc2oc(C(=O)O)cc2c1	+	0	0	0	0
C[C@H](CCC(=O)O)[C@H]1CCC2[C@@H]3CC[C@@H]4C[C@H](O)CC[C@]4(C)C3C=C[C@@]21C (some centres undefined)	0	0	0	+	0
C[C@@H]1CN([C@@H](C)CO)C(=O)c2cccc(NC(=O)c3cnccn3)c2O[C@H]1CN(C)C(=O)NC1CCCCC1	0	0	0	0	0
CC(C)NC(=O)N(C)C[C@H]1OCCCC[C@H](C)Oc2ccc(NC(=O)c3ccncc3)cc2C(=O)N([C@@H](C)CO)C[C@H]1C	0	0	0	0	0
COc1ccccc1NC(=O)CSc1nnc(-c2ccc(Cl)cc2)o1	0	0	89.1	0	0
C[C@@H]1CN([C@H](C)CO)C(=O)c2cc(NC(=O)c3ccncc3)ccc2O[C@@H](C)CCCCO[C@H]1CN(C)C(=O)Nc1cccc2ccccc12	+	0	0	+	0
Cc1ccccc1-c1nc2cc(NC(=O)COc3ccc(Cl)cc3)ccc2o1	-	-	71	-	-
COc1cc([N+](=O)[O-])ccc1NC(=O)CSc1ncccn1	0	0	0	0	0
C[C@H]1CN([C@@H](C)CO)C(=O)c2cc(NC(=O)Nc3ccc(C(F)(F)F)cc3)ccc2O[C@H]1CN(C)C(=O)NC1CCCCC1	0	0	0	0	0
O=[N+]([O-])c1ccc(OCCCSc2ncccn2)cc1	-	-	57	-	-
COc1ccc(S(=O)(=O)Nc2ccc3c(c2)C(=O)N([C@@H](C)CO)C[C@@H](C)[C@H](CN(C)S(=O)(=O)c2cn(C)cn2)O3)cc1	0	0	0	0	0
SMILES	c-Myc SMM	STAT3 binder	p53 PUMA act	NFkB binder	p53 mut binder
O=C(COc1ccc2ccccc2c1Br)NCc1ccco1	0	0	85	0	0
C[C@H](CO)N1C[C@H](C)[C@H](CN(C)C)OCCCC[C@H](C)Oc2ccc(NS(=O)(=O)c3ccc(Cl)cc3)cc2C1=O	0	0	0	0	0
Cc1occc1C(=O)NCCc1ccc(S(N)(=O)=O)cc1	-	-	0	-	-
COc1cccc(OCCSc2nc(N)cc(N)n2)c1	0	0	64	0	0
C[C@H](CO)N1C[C@H](C)[C@@H](CN(C)Cc2ccc(-c3ccccc3)cc2)Oc2ccc(NC(=O)Nc3cccc4ccccc34)cc2CC1=O	0	0	-	+	0
C[C@@H]1CN([C@@H](C)CO)C(=O)c2cc(NC(=O)CCC(F)(F)F)ccc2O[C@@H](C)CCCCO[C@H]1CN(C)C(=O)Nc1ccccc1	0	0	0	0	0
C[C@@H]1CN([C@@H](C)CO)C(=O)c2cc(NC(=O)c3ccncc3)ccc2O[C@@H](C)CCCCO[C@H]1CN(C)C(=O)Nc1cccc2ccccc12	+	0	0	+	0
O=C(Nc1ccccc1)N[C@@H](Cc1ccccc1)Cn1cc(CN2C(=O)COC[C@H]2c2ccccc2)nn1	0	0	-	0	0
CCc1ccc(OCC(=O)Nc2ccccc2C(N)=O)c(Br)c1	0	0	70.8	0	0
CNC(=S)N(Cc1ccco1)C1CC(=O)N(c2ccccc2)C1=O (centres undefined)	-	-	0	-	-
Cc1ccccc1-c1nc2cc(NC(=O)COc3ccc(Br)cc3)ccc2o1	-	-	74	-	-
C[C@@H]1CN([C@H](C)CO)C(=O)Cc2cc(NC(=O)CCN3CCOCC3)ccc2O[C@H]1CN(C)Cc1ccc(-c2ccccc2)cc1	0	0	0	0	0
C=CCOC(=O)[C@H]1[C@@H]2C(=O)O[C@@H](c3ccccc3)[C@@H](c3ccccc3)N2[C@@H](c2ccc(OCCOC(=O)[C@@H]3C[C@@H]4C(=O)NCC(=O)N4[C@@H]3c3ccc(O)cc3)cc2)[C@]12C(=O)Nc1ccc(I)cc12	0	0	-	0	0
CC(C)NC(=O)N(C)C[C@H]1OCCCC[C@@H](C)Oc2ccc(NC(=O)c3ccncc3)cc2C(=O)N([C@@H](C)CO)C[C@H]1C	0	0	0	+	0
Cc1noc(C)c1NC(=O)Nc1ccc2c(c1)C(=O)N([C@@H](C)CO)C[C@H](C)[C@H](CN(C)C(=O)C1CCCCC1)OCCCC[C@H](C)O2	0	0	0	0	0
O=C(CC1NC(=O)NC1=O)Nc1ccc(F)cc1 (centres undefined)	-	-	0	-	-
O=C(O)CCC(=O)Nc1cccc(C(F)(F)F)c1	-	-	0	-	-
C[C@@H]1O[C@@H](O[C@H]2[C@H](O[C@H]3CC[C@@]4(C)C(CC[C@]5(C)C4CC=C4C6CC(C)(C)CC[C@]6(C(=O)O)CC[C@]45C)[C@]3(C)CO)OC[C@H](O)[C@@H]2O)[C@H](O)[C@H](O)[C@H]1O (some centres undefined)	0	0	0	+	0
CN1/C(=C\C=C2\C(=O)Oc3ccccc3C2=O)C(C)(C)c2ccccc21	-	-	105	-	-
CC1OC(OC2C(OC(=O)C34CCC(C)(C)CC3C3=CCC5C6(C)CCC(OC7OC(CO)C(OC8OC(C(=O)O)C(OC9OCC(O)C(O)C9O)C(O)C8O)C(O)C7O)C(C)(CO)C6CCC5(C)C3(C)CC4)OC(COC3OCC(O)C(O)C3O)C(O)C2O)C(O)C(O)C1O (centres undefined)	0	0	0	0	0
c1ccc(CCn2c3ccccc3c3nnc(SCc4ccc5nonc5c4)nc32)cc1	-	-	61.5	-	-
Cc1nnc(SCC(=O)Nc2ccc(OC(F)(F)F)cc2)s1	-	-	0	-	-
C[C@@H]1CCCCO[C@H](CN(C)C(=O)Nc2ccc(C(F)(F)F)cc2)[C@H](C)CN([C@H](C)CO)C(=O)c2cc(NS(C)(=O)=O)ccc2O1	+	0	0	0	0
C=CCOC(=O)[C@H]1[C@@H]2C(=O)O[C@@H](c3ccccc3)[C@@H](c3ccccc3)N2[C@@H](c2ccc(OCCOC(=O)[C@@H]3C[C@@H]4C(=O)N[C@@H](Cc5ccccc5)C(=O)N4[C@@H]3c3ccc(O)cc3)cc2)[C@]12C(=O)Nc1ccccc12	0	0	-	0	0
COc1ccc(C)cc1N(CC(=O)Nc1ccc(Br)c(C)c1)S(C)(=O)=O	-	-	0	-	-
